A selection: hits, their analogues and other compounds. The true share with any hit is near 2.4%.
POLB inh – inhibitors of human DNA polymerase beta. Pol beta primer extension/strand displacement, fluorescence kinetic. P06746. AID 485314. Potency, µM (series often up to 114 µM), most hits filed as inhibitors. 340,000 compounds, 1.3% hits
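Curves were derived by four-parameter Hill fits of normalized qHTS data. The kinetic fluorescent primer-extension read was taken at 0 and 10 min after 50 nM substrate, following a 15 min room-temperature preincubation of 10 nM enzyme with compounds.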
POLH inh – inhibitors of human DNA polymerase eta; Q9Y253; recombinant Pol eta, fluorescent DNA replication assay; 390,000 compounds, 1.2% hits; AID 588591; Potency, µM (titrated, usually from 114 µM), hits mostly inhibitors
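Fluorescent replication assay: 50 nM final substrate added after a 15 min room-temperature compound preincubation with 10 nM enzyme. Signal taken at 0 min and again at 10 min.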
TDP1 inh – TDP1 (human) enzyme inhibition | Q9NUW8 | recombinant TDP1, AlphaScreen DNA substrate cleavage | Potency, µM (doses to about 130 µM), most hits filed as inhibitors | 350,000 compounds, 0.28% hits; note: nearly all actives have a fitted effect of over 40% in size
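E. coli-derived human Tdp1, 1 nM final. Cpd preinc 15 min RT; substrate 15 nM final, 5 min RT; AS bead mix 10 ug/ml final, 10 min RT. Signal loss = tyrosine-FITC cleavage. No-enzyme wells = max signal.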
POLK inh – inhibitors of human DNA polymerase kappa; Q9UBT6; purified Pol kappa, fluorescent DNA synthesis assay, 10 min; Potency, µM (series often up to 107 µM), most hits filed as inhibitors; 400,000 compounds, 0.53% hits; AID 588579
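Fluorescent qHTS in 1536-well format: enzyme (10 nM) and compound sat 15 min at room temperature before 50 nM substrate (final) was added. Signal taken at 0 and 10 min; no-enzyme buffer wells were negative controls.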
POLI inh – DNA polymerase iota (human) inhibition; Q9UNA4; Pol iota fluorescent replication assay, 10 min; Potency, µM (doses to about 115 µM), usual class: inhibitors; 390,000 compounds, 1% hits
Target sequence (Q9UNA4 whole entry, looked up): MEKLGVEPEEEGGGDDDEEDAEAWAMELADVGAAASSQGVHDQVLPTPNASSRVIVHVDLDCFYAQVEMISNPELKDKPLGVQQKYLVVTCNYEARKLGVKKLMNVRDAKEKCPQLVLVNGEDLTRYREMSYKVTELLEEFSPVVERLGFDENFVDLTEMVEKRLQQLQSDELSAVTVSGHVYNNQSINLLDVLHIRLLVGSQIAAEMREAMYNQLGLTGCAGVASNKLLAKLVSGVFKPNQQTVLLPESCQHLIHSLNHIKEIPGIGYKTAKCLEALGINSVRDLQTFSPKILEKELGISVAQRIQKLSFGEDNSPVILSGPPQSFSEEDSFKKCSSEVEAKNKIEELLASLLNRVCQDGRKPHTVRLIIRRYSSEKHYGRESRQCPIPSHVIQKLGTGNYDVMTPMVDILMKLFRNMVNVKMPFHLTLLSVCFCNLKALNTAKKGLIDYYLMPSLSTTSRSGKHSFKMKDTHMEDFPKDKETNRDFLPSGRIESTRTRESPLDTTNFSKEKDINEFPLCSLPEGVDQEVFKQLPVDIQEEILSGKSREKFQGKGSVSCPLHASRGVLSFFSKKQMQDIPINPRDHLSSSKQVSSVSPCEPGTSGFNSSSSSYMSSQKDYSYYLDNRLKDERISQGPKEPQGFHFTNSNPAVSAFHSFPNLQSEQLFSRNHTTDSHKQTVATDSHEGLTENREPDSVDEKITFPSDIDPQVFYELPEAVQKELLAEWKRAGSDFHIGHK
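Fluorescent replication assay read twice, at 0 min and 10 min after adding 50 nM (final) substrate. Enzyme (10 nM) and compounds were first incubated 15 min at room temperature; enzyme-free buffer wells were negative controls.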
Large screens that a line does not name were inactive; ! = not confirmed by another sample. Calls come from the whole dose curve; as a rule, active = well fitted curve in the direction sought with a large enough effect; inconclusive = small, poorly fitted or top-dose-only effect, or another doubt; inactive = no such curve, though single readings can be large; an effect the other way counts as inactive or inconclusive.

CC(Oc1ccc(F)cc1)C(=O)Nc1cccc(-c2nn[nH]n2)c1 (centres undefined)	POLH inh 45µM, POLI inh 45µM
C/C(=N\NC(=O)c1ccccc1O)c1ccc(NC(=O)Cc2ccccc2)cc1	TDP1 inh 56µM
Cc1c2cc[n+](CCN3CCCCC3)cc2c(C)c2c1[nH]c1ccc(O)cc12	POLH inh 2.82µM, POLK inh 35.5µM, POLI inh 25.1µM (no result: POLB inh, TDP1 inh)
O=C(NCc1ccco1)c1cc2cc3ccc(Cl)cc3nc2o1	POLB inh inconclusive, POLH inh inconclusive, POLK inh inconclusive, POLI inh inconclusive
Cc1cc(C)c(NC(=O)c2cc(S(=O)(=O)N3CCCC3)cn2C)c(C)c1	none
Cc1cccc(C)c1NC(=O)CN1CCN(C(=O)c2ccc(OCc3cn4ccccc4n3)cc2)CC1	POLH inh inconclusive, TDP1 inh 44.7µM, POLI inh inconclusive (no result: POLB inh)
CCCCn1c(SCC(=O)c2ccc(OC)cc2OC)nc2cc(S(N)(=O)=O)ccc21	POLB inh 39.8µM, POLH inh 25.1µM, POLK inh inconclusive, POLI inh 44.7µM
Cc1ccn2c(c1)nc(=O)c1cc(S(=O)(=O)N3CCCCC3)c(Cl)cc12	none
COc1ccc2oc(=O)c(C(=O)N3CCN(c4ccc(C)cc4)CC3)cc2c1	none
COc1ccc(NCc2ccc([N+](=O)[O-])s2)cc1	POLB inh 22µM
CC1=CCC2C(=O)N(c3nc4ccccc4n3C)C(=O)C2C1 (centres undefined)	POLB inh 25.1µM, POLH inh inconclusive, TDP1 inh 39.8µM, POLI inh inconclusive
COc1ccc(/C=N/NC(=O)c2cc(-c3cccn3C)n[nH]2)cc1OC	POLB inh 8.9µM, POLH inh inconclusive, POLK inh inconclusive, POLI inh inconclusive
Cc1cccc(NC(=O)c2cc([N+](=O)[O-])ccc2N2CCOCC2)c1C	none (no result: POLB inh, TDP1 inh, POLK inh, POLI inh)
COc1ccc(C(=O)OCC(=O)NCc2ccco2)cc1OC	POLB inh 10µM, POLH inh 11.2µM, TDP1 inh 39.8µM, POLK inh 79.4µM, POLI inh 20µM
CCOc1ccc(C(=O)Nc2c(C)nc(Nc3ccccc3)nc2Nc2ccccc2)cc1OCC	POLI inh 71µM
O=C(N/N=C/c1ccc([N+](=O)[O-])s1)c1ccncc1	POLI inh inconclusive
COC(=O)C(N)Cc1ccc(O)c(O)c1 (centres undefined)	TDP1 inh inconclusive, POLK inh 89µM, POLI inh inconclusive
COc1ccc(C(=O)n2nc(-c3cccnc3)nc2NCc2ccccc2)cc1OC	none
CCc1ccc(-c2csc(NC(=O)C3CC(=O)N(c4ccc5c(c4)OCCO5)C3)n2)cc1 (centres undefined)	POLB inh inconclusive, POLI inh 89µM
O=C(CCCN1C(=O)/C(=C/c2cccs2)SC1=S)NNC(=O)c1ccncc1	POLB inh 25µM, POLH inh inconclusive, POLI inh inconclusive
CCCCN(CC)C(=O)c1cc2c(=O)n3ccccc3nc2n1C	POLB inh 45µM
CC1CCc2nc3ccc(S(=O)(=O)N4CCC(C(=O)NCc5ccccc5Cl)CC4)cc3c(C(=O)O)c2C1 (centres undefined)	POLB inh 40µM, POLH inh inconclusive, POLK inh inconclusive, POLI inh 50µM
CC(=O)Nc1nonc1-c1nc2ccccc2n1N(C(C)=O)C(C)=O	POLB inh 35µM, POLH inh inconclusive, POLI inh inconclusive
Fc1ccc(-c2cn3cc(Cc4ccc(Cl)cc4)sc3n2)cc1	none
Cc1ccc(NC(=O)Cn2cc(S(=O)(=O)Cc3cccc(Cl)c3)c3ccccc32)cc1C	none
COC(CNC(=O)c1ccc2c3c(onc13)-c1ccccc1C2=O)OC	POLH inh inconclusive, POLI inh 18µM
COc1cccc(C2c3c(ncn(-c4cccc(F)c4)c3=N)Oc3ccc4ccccc4c32)c1 (centres undefined)	none (no result: POLB inh, POLH inh, POLK inh, POLI inh)
CN(C)c1ccc(/C=C/c2ncnc3ccccc23)cc1	POLK inh inconclusive, POLI inh 40µM (no result: POLB inh, POLH inh, TDP1 inh)
CCCCCn1c(=N)c(S(=O)(=O)c2ccccc2)cc2c(=O)n3cccc(C)c3nc21	none (no result: TDP1 inh)
O=c1c2ccccc2nc(-c2ccccc2O)n1Cc1ccccc1	none (no result: POLB inh, POLH inh, POLK inh, POLI inh)
O=C1CCc2cc(S(=O)(=O)Nc3cccc(Br)c3)ccc2N1	none (no result: POLB inh, POLH inh, POLK inh, POLI inh)
CC(=O)c1cccc(NC(=O)c2ccc([N+](=O)[O-])o2)c1	POLI inh 79.4µM (no result: POLB inh, TDP1 inh)
CN(C)c1ccc(/C=C/c2nc3ccccc3s2)cc1	POLK inh inconclusive, POLI inh 89µM!
Cc1cccc(NC(=O)C2CCCN2S(=O)(=O)c2ccc3nc(-c4ccccc4)[nH]c3c2)c1 (centres undefined)	POLB inh inconclusive, POLH inh 79µM, POLK inh inconclusive, POLI inh inconclusive
COc1cccc(C2CN(c3ccc(F)cc3F)N=C2c2cccs2)c1OC (centres undefined)	TDP1 inh inconclusive
CC1=C(c2ccc(C)c(C)c2)S(=O)(=O)N=C1N1CCC(C(=O)N2CCC(C)CC2)CC1	none (no result: POLH inh)
Cc1cc(-c2ccccc2)nc(N/N=C/c2ccc(O)cc2)n1	POLH inh inconclusive (no result: POLB inh)
CCOc1ccc(C2=CC(c3cc(Br)ccc3F)n3ncnc3N2)cc1Cl (centres undefined)	POLB inh inconclusive, POLI inh inconclusive
CC(=O)N1N=C(c2ccccc2)CC1c1ccc2c(c1)OCO2 (centres undefined)	none
COc1ccccc1CNC(=O)c1ccc2c(c1)sc1nc(-c3ccc(F)cc3)cn12	none
C=CCOc1ccc(/C=C2\C(=N)N3N=C(S(=O)(=O)CC)SC3=NC2=O)cc1OC	POLH inh 40µM, POLI inh inconclusive
COc1cc(/C=C2\C(=N)N3N=C(C)SC3=NC2=O)cc(Cl)c1OCCOc1ccc(NC(C)=O)cc1	POLH inh 89µM, POLI inh inconclusive (no result: TDP1 inh)
Nc1ccc(-c2nc3ccc(C(=O)O)cc3s2)cc1	POLB inh inconclusive, POLH inh inconclusive, TDP1 inh 79µM
Cc1ccc(-n2c3nc(=O)[nH]c(=O)c-3cc3cc([N+](=O)[O-])ccc32)cc1	POLH inh 44.7µM, POLI inh inconclusive
COc1ccc2oc(C(=O)OCC(=O)NCc3ccco3)c(C)c2c1	POLH inh 50.1µM, POLI inh inconclusive (no result: POLB inh, TDP1 inh)
COc1ccccc1CNC(=O)CCn1c(=O)c2ccccc2n(CC(=O)Nc2ccc(C)cc2)c1=O	none
CCOc1ccc(Oc2ccccc2NS(=O)(=O)c2ccc(CCC(=O)O)cc2)cc1	POLH inh 35.5µM, TDP1 inh inconclusive (no result: POLB inh)
CCc1ccc(/C=C2\C(=N)N3N=C(CC(=O)N4CCCCC4)SC3=NC2=O)cc1	POLK inh inconclusive, POLI inh inconclusive
C=C(C(=O)O)c1ccc2ccccc2c1	POLK inh inconclusive, POLI inh 79µM (no result: POLB inh, POLH inh, TDP1 inh)
CCn1cnc2cc(NCc3ccc(OC)cc3)ccc21	none
